# LMP1 NFkB inh: EBV LMP1-driven NF-kappaB luciferase reporter inhibitors, primary screen, cell-based, luminescence, single point; AID 504558, 2011; actives 0.69% (n = 350,000); inhibition, % at 12.5 µM; LMP1-induced NF-kappaB luciferase reporter cells; in the data active means inhibition above about 41%; inconclusive means no clear call, values can overlap the other calls;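 further: 0% = neutral control wells and 100% = reference inhibitor control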
# KKLEB cytotox: cytotoxicity in KKLEB CF airway cells, primary screen, cytotoxicity control for CF NF-kB inhibitor project, cell-based, uHTS, fluorescence assay plates | actives 0.36% (n = 360,000) | KKLEB CF airway cells viability, ATPlite luminescence, overnight; hits give low values; cells stimulated with P. aeruginosa culture filtrate | AID 602141, 2011 | activity change (cytotoxicity), % at 5 µM;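 active means corrected activity change at or below -50% at 5 µM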
# HIF-2a inh: HIF-2a reporter inhibitors, primary screen, luminescence, 786-0 RCC cells; 786-0 RCC cells HIF-2a reporter, luciferase luminescence, overnight; inhibition, % at 18.8 µM; actives 0.72% (n = 360,000); AID 624352, 2012;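 active means inhibition of the luminescence signal of 40% or more relative to plate controls, in a single-dose primary screen at 18.75 µM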
# TRPM1 prom inh: inhibitors of MITF-dependent TRPM1 promoter reporter, primary screen, cell-based, SK-MEL-5, single point, luciferase; SK-MEL-5 TRPM1 promoter luciferase, 24 h; inhibition, % at 12.5 µM; actives 0.83% (n = 330,000);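 active means mean inhibition across replicates of 60% or more, whatever share of single replicates reaches that level; inconclusive means some that reach 60%, reason not given; inactive means mean inhibition across replicates below 60%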
# CF NFkB block: inhibitors of PAF-induced NF-kB signaling, primary screen, cell-based, GFP fluorescence, uHTS; actives 0.86% (n = 360,000); inhibition, % at 5 µM; KKLEB NF-kB-GFP reporter, GFP fluorescence overnight;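 active means at least 50% inhibition at 5 µM, scaled per plate between neutral and stimulator controls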;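 further: PAF is a Pseudomonas aeruginosa culture filtrate used as stimulus; plate controls were PAF-stimulated DMSO wells for no effect and unstimulated DMSO wells for full effect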
# Peg3 promoter: Peg3 promoter-driven luciferase inhibitors, primary screen, cell-based, HeLa, luciferase luminescence. inhibition, % at 20 µM. AID 588405, 2011. actives 1.7% (n = 360,000). HeLa PEG-Prom luciferase reporter, overnight;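 active means inhibition of at least 50% at 20 µM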
# The depositor's hits bear a star; ? = inconclusive; . = no result given. Hits are enriched below; roughly 3% of the tested compounds scored in any of these assays.
SMILES,LMP1 NFkB inh,KKLEB cytotox,HIF-2a inh,TRPM1 prom inh,CF NFkB block,Peg3 promoter
COc1ccc(NCc2nnc(SCC(=O)c3ccc(OC)cc3)o2)cc1,-13,3,-23,3,-1,-28
COc1ccc(-n2cc(-c3ccccc3)c3c(NCCCN4CCOCC4)ncnc32)cc1,2,-8,24,4,4,25
Fc1ccc(-[n+]2nc(Nc3ccccc3)sc2-c2c(Cl)cccc2Cl)cc1,-4,-2,-3,8,32,59*
O=C(Nc1cc2c(cc1Cl)-c1ccc([N+](=O)[O-])cc1C2=NO)C(F)(F)F,3,10,-50,9,-46,57*
CC(C)(C)NCC(O)CON=C1c2ccccc2-c2ccccc21 (stereo not drawn),-12,-1,25,-19,-23,84*
O=C1/C(=C/c2cccnc2)SC(=S)N1C1CCS(=O)(=O)C1 (stereo not drawn),7,-13,53*,23,72*,28
CC(C)C[C@H](N)c1nnc(SCC(=O)Nc2ccc(Br)cc2)o1,-5,9,1,2,-10,16
CCCCCCC(=O)N(O)C1CC(=O)N(c2ccc(Cl)cc2)C1=O (stereo not drawn),31,14,-22,11,16,35
COc1cc(-c2coc3c(C(=O)NCc4ccc(C(F)(F)F)cc4)cccc23)ccc1O,.,-10,-13,.,-15,-2
Cc1nc2c(-c3ccc(F)cc3)cnn2c(N)c1-c1ccccc1,15,-54*,25,-1,-1,-10
NC(=S)N=Nc1c(O)n(Cc2ccc(Br)cc2)c2ccccc12,25,-52*,35,30,42,18
CCn1nc(C)c(CN2CCC(C(=O)Nc3cccc(-c4cccc(Cl)c4)c3)CC2)c1C,-7,-25,12,54,6,68*
CS(=O)(=O)N(Cc1ccc(Cl)cc1)c1ccc(C(=O)N/N=C/c2cc3ccccc3nc2Cl)cc1,58*,4,18,-3,-8,6
COc1ccc(C(C)=NNC(=O)c2cccc(S(=O)(=O)N3CCCC3)c2)cc1,-5,-9,-4,16,0,4
COc1cccc(CNC(=O)CCl)c1,-13,-2,11,-7,-16,-3
CS(=O)(=O)c1ccc(C(=O)OCc2nnc(-c3ccc(Cl)cc3)o2)cc1[N+](=O)[O-],-10,-19,-12,25,12,104*
CCOc1cc2nc3c4ccccc4n(C)c3nc2cc1OCC,-13,-2,-120,-27,8,-85
CC1(C)CC(NC(=O)C2CCN(S(=O)(=O)c3ccccc3C(F)(F)F)CC2)CC(C)(C)N1,3,-9,12,4,7,-6
CC(C)(C)c1ccc(NC(=O)c2cc(C3CCCN(C(=O)CCc4ccccc4)C3)on2)cc1 (stereo not drawn),.,-6,-28,.,-27,4
CCN(CC)C(=O)C1=C(C)N(CCCN2CCCC2=O)C(=O)C(CC(=O)NCc2ccco2)C1 (stereo not drawn),0,-4,2,.,-22,-20
Cc1ccc(NC(=O)/C(=C/c2cccc([N+](=O)[O-])c2)NC(=O)C2CCCCC2)c(C)c1,-47,-2,12,4,-10,59*
CSCCOC(=O)C1=C(C)NC(=O)NC1c1ccc2c(c1)OCO2 (stereo not drawn),2,6,19,-7,-10,13
COc1cc(/C=C2/SC(=S)N(CCC(=O)N3CCN(C)CC3)C2=O)cc(OC)c1OC,2,-3,-12,.,9,53*
CN(C)c1ccc(C=c2c3cc(O)ccc3n3c2cc(-c2ccccc2)[n+]3C)cc1,12,-8,-73,90*,-71,46
C/C(Cl)=C\Cn1c(O)c(N=NC(N)=S)c2cc(Br)ccc21,22,-6,19,16,56*,0
SMILES,LMP1 NFkB inh,KKLEB cytotox,HIF-2a inh,TRPM1 prom inh,CF NFkB block,Peg3 promoter
C#CCOCCOCCOCCNc1nc(N2CCN(C(=O)CCCCCCCCCCNC(=O)[C@@H](CCSC)n3cc(CCO)nn3)CC2)nc(N2CCN(C(=O)CCCCCCCCCCNC(=O)[C@H]([C@@H](C)CC)n3cc(CCCCN=C(N)N)nn3)CC2)n1,1,13,-2,63*,-10,-2
COCCNC(=O)C1(C)CCN(C(=O)Cc2ccc(OC)c(OC)c2)C1 (stereo not drawn),.,12,2,.,-2,2
COc1ccccc1/C=C/C(C)=O,-10,6,9,2,-14,8
Cc1ccc2c(c1)N(CC(=O)N1CCCC1)C(=O)c1cccnc1O2,61*,10,11,0,7,20
CCC(NC(=O)Nn1cnnc1)(C(F)(F)F)C(F)(F)F,66*,1,8,2,2,8
CC1CC(C)(C)CC2(C1)NC(=O)N(CC(=O)Nc1ccc3c(c1)OCO3)C2=O (stereo not drawn),-10,11,-16,.,-5,-7
CCN(CC)C(=O)c1ccc2nc3ccccc3nc2c1,3,9,-76,51,-10,-71
Cc1cc(C)c2c(=O)n3c(nc2c1)C(Cc1ccc(O)cc1)NC(=O)c1cc2ccccc2cc1-3 (stereo not drawn),1,-2,-10,.,5,67*
CCOC(=O)/C(=C\c1ccc(N2CCC(c3ccccc3)=N2)cc1)C(C)=O,88*,-4,-91,-79,0,-92
O=C(/C=C/c1ccccc1[N+](=O)[O-])c1ccccc1Br,-17,-10,38,-10,22,96*
C=CCOc1ccc2nc(NC(=O)OC)[nH]c2c1,-3,-32,-50,12,34,-72
Cc1ccc(-n2ncc(C(=O)Nc3cc(Cl)cc(Cl)c3)c2C2CCNCC2)cc1C,-11,-42,-15,85*,37,60*
